Source: PubChem (several laboratories)
In the library only some 27% were active in any assay of this set; here they are far more common.
sEH activator = activators of human soluble epoxide hydrolase. 91,000 tested, 0.04% active. activation, % at 2 µM. AID 717. P34913. purified human sEH enzymatic activity, activator screen; in the data active = activation above about 37%
Target sequence (P34913 whole entry, looked up): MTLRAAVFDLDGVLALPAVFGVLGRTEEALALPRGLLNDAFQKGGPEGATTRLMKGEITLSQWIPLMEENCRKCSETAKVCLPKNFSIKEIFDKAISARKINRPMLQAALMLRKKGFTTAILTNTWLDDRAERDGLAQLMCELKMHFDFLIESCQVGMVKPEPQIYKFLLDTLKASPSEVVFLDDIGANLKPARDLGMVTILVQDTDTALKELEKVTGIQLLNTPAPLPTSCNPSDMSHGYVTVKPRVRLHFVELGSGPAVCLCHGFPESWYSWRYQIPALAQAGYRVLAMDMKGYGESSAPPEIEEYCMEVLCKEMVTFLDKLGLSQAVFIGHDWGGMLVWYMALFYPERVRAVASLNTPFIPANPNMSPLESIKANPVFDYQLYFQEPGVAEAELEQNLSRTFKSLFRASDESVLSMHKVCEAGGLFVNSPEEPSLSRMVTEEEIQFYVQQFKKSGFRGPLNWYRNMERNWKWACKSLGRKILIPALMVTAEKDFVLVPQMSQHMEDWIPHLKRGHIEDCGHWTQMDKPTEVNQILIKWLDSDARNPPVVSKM
sEH inhibitor = blocks human soluble epoxide hydrolase activity | P34913 | recombinant human sEH enzymatic activity assay | inhibition, % at 2 µM | 91,000 tested, 0.34% active; in the data active = inhibition above about 80%
CYP2C9 activ = activators of human CYP2C9 | activation factor at 5 µM | 96,000 tested, 1.4% active | recombinant CYP2C9, luciferin-H conversion, luminescence; active compounds read high; factor 1 = untreated enzyme, 0 = blocked | AID 1024;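 active = activation factor of 2 or more for CYP2C9 at a 5 µM dose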
CYP2C9 inh = inhibitors of human CYP2C9; 96,000 tested, 20% active; AID 777; CYP2C9 Supersomes, luciferin-H conversion, luminescence; P11712; inhibition, % at 5 µM;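 active = blocking of liver enzyme CYP2C9 beyond about 50% at 5 µM, limit read from the data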
CYP2C19 inh = inhibitors of human CYP2C19. P33261. CYP2C19 Supersomes, luciferin-H EGE luminescence, 30 min. inhibition, % at 5 µM. 96,000 tested, 21% active;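 active = CYP2C19 inhibition above a set limit at 5 µM in the primary screen, cut at about 50% in these data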
CYP2C19 activ = activators of human cytochrome P450 2C19. P33261. recombinant CYP2C19, luciferin-H EGE luminescence; active compounds read high; 0 = fully inhibited enzyme, 1 = untreated enzyme. activation factor at 5 µM. 96,000 tested, under 10 active. AID 1025;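 active = activation factor of at least 2 at 5 µM in the primary screen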
Of the large screens only hits and unclear results are named; the others gave an inactive call.

CCOC(=O)C(C)Sc1ncc(OC)c(Sc2ccc(Cl)cc2)n1 (stereo unspecified)	CYP2C9 inh 82.6 (no result: sEH activator, sEH inhibitor)
COc1ccc(NC(=O)O/N=C2/CCCc3ccc(OC)cc32)cc1	CYP2C9 inh 62
CC(C)Cc1nnc(NC(=O)CSc2nc(N)cc(=O)[nH]2)s1	none
CCOC(=O)C1=C(CSc2nc3c(cc2C#N)CN(C)CC3)OC(N)=C(C#N)C1c1ccc(Cl)cc1 (stereo unspecified)	none
CCOC(=O)c1sc(NC(=O)C(CC)OC(=O)C(CC(C)C)NC(=O)c2ccccc2)nc1C (stereo unspecified)	CYP2C19 inh 55
O=C1C2C3c4ccccc4C(c4ccccc43)C2C(=O)N1/N=C/c1cccc(O)c1 (stereo unspecified)	none
Cc1nn(-c2cc(N3CCCC3)ccc2[N+](=O)[O-])c(=O)c2ccccc12	none
CC1CCCCN1C(=O)C12CCC(C)(/C(=N/O)C1)C2(C)C (stereo unspecified)	none
Cc1nn(C)c(C)c1CN(C)C(=O)CCCC(=O)O	none (no result: CYP2C9 activ, CYP2C9 inh, CYP2C19 inh, CYP2C19 activ)
COc1ccc(N2CCN(C(=O)CCc3ccc(S(=O)(=O)NC(C)C)cc3)CC2)cc1	none (no result: CYP2C9 activ, CYP2C9 inh, CYP2C19 inh, CYP2C19 activ)
CCN1C(c2ccccc2)C(C)C(=O)C(C)C1c1ccccc1 (stereo unspecified)	CYP2C9 inh 88.1, CYP2C19 inh 65.3
CCC(CC)COC(=O)C(C#N)c1nc2ccccc2nc1N1CCN(CC)CC1 (stereo unspecified)	CYP2C9 inh 64, CYP2C19 inh 82
CCC(C)(C)n1nnnc1CN1CCC(O)(c2cccc(C(F)(F)F)c2)CC1	none (no result: CYP2C9 activ, CYP2C9 inh, CYP2C19 inh, CYP2C19 activ)
O=P(CCC(F)(F)F)(CCC(F)(F)F)CCC(F)(F)F	none
O=C(COc1ccccc1Br)c1ccc(O)cc1O	CYP2C9 inh 62.2, CYP2C19 inh 65.8
Cc1ccc(NC(=O)CCn2nc(C)cc2C)cc1	CYP2C19 inh 74.3
Cc1c(CN(C)C)c2c(n1Cc1ccccc1)C(=O)c1ccccc1-2	none
Cc1ccc(-c2nnc(-c3ccncc3)n2-c2ccc(C)cc2)cc1	none
CCOC(=O)c1cccc(NS(=O)(=O)c2ccc(NC(C)=O)cc2)c1	CYP2C9 inh 98, CYP2C19 inh 100
CCc1nc(SC)[nH]c(=O)c1C	CYP2C19 inh 95
CCOC(=O)N1CCN(C(=O)CCSc2ccc(C)cc2)CC1	none (no result: CYP2C9 activ, CYP2C9 inh, CYP2C19 inh, CYP2C19 activ)
CCOC(=O)c1c(C)nc2c(c1-c1cc(OC)c(OC)c(OC)c1)C(=O)c1ccccc1-2	none
COc1cccc(CNC(=O)Cn2nc(-c3ccc(Cl)cc3)ccc2=O)c1	CYP2C9 inh 77, CYP2C19 inh 55
COc1ccc(-c2noc(C3CCCN(S(=O)(=O)c4cccc(Cl)c4C)C3)n2)cc1OC (stereo unspecified)	CYP2C9 inh 85, CYP2C19 inh 91
CO/N=C/c1ccc(N2CCN(C(=O)c3ccc(Cl)cc3Cl)CC2)c([N+](=O)[O-])c1	none
CCN(CC(O)Cn1c2ccccc2c2ccccc21)S(=O)(=O)c1ccc(C)cc1 (stereo unspecified)	CYP2C9 inh 90, CYP2C19 inh 99
Nn1c(SCC(=O)Nc2ccc(F)cc2)nnc1-c1ccccn1	none
O=C(NNc1cccc(Cl)n1)Nc1cccc(Cl)c1	CYP2C19 inh 72
CC(C)Cc1cc(C(=O)Nc2ccc(F)cc2F)no1	none (no result: sEH activator, sEH inhibitor)
CSCCC1NC(=O)NC1=O (stereo unspecified)	none (no result: sEH activator, sEH inhibitor)
CC1CC(=O)N(CC(=O)NCc2ccco2)c2ccccc2S1 (stereo unspecified)	CYP2C19 inh 52.1 (no result: sEH activator, sEH inhibitor)
CC(=O)c1cc2c(cc1NS(=O)(=O)c1ccc(C)cc1)OCCO2	none
CC1=Nc2ncnn2C(c2ccccc2)/C1=N\O (stereo unspecified)	none
CS(=O)(=O)N(CC(=O)NCCSC1CCCCC1)c1ccc2c(c1)OCO2	CYP2C9 inh 56, CYP2C19 inh 70
O=C(O)c1cccc(Nc2ncnc3ccccc23)c1	none (no result: sEH activator, sEH inhibitor)
CCn1nc(C(=O)OCC(=O)c2c[nH]c3ccccc23)c2ccccc2c1=O	CYP2C9 inh 71.9
Cc1ccc(S(=O)(=O)N2CCN(C)CC2)c(C)c1N(C)S(=O)(=O)c1ccc(Cl)cc1	CYP2C19 inh 67.1
Cc1ccccc1NC1=C(Cl)C(=O)OC1NC(=O)c1ccccc1 (stereo unspecified)	CYP2C9 inh 72.3, CYP2C19 inh 60.7
O=C(CC(C(=O)N1CCc2ccccc21)n1ccnc1)NCc1ccccc1 (stereo unspecified)	CYP2C9 inh 73, CYP2C19 inh 100
COc1ccc(NC(=O)Nc2cc(C)ccc2OC(F)F)c(OC)c1	none
Cc1ccc2c(c1)nnn2C1CCN(C(=O)C23CC4CC(CC(C4)C2)C3)CC1	none (no result: CYP2C9 activ, CYP2C9 inh, CYP2C19 inh, CYP2C19 activ)
Cc1nn(CC(=O)NCCCN2CCOCC2)c(C)c1[N+](=O)[O-]	none
C=CCn1c(SCc2ccccc2)nnc1-c1cccnc1	none
O=C(CSc1nnc(-c2ccccc2)n1-c1ccccc1)NCc1ccco1	none
COc1ccc(S(=O)(=O)Nc2ccc(C)cc2)cc1N(C)S(=O)(=O)c1ccc(Cl)cc1	CYP2C9 inh 62, CYP2C19 inh 71
Cc1[nH]c2ccccc2c(=O)c1CN(C)Cc1ccccc1	none
Cc1nn(CC(=O)NCc2cccc3ccccc23)c(=O)c2ccccc12	CYP2C9 activ 2.2
CCC(C(=O)O)n1nnc(-c2ccc(-c3ccc(OC)cc3)cc2)n1 (stereo unspecified)	none
O=S(=O)(NC1c2cccc3cccc(c23)C1N1CCNCC1)c1ccccc1 (stereo unspecified)	CYP2C19 inh 55.8
O=C(NN1C(=O)C2C(C1=O)C1C=CC2C12CC2)c1ccncc1 (stereo unspecified)	CYP2C19 inh 52.1
CC(C)C(OC(=O)C1CCCO1)C(=O)NC1CCCC1 (stereo unspecified)	none
CC(C)N(CCO)C(=O)C(c1ccccc1)c1ccccc1	CYP2C9 inh 59, CYP2C19 inh 90
O=C(NCc1ccc(F)cc1)c1noc2c1CCCC2	none
c1ccc(Oc2cccc(CN3CCOCC3)c2)cc1	CYP2C19 inh 77.1
CCOCCN1CCN(c2c3c(nc4cc(-c5ccc(F)cc5)nn24)CCC3)CC1	CYP2C9 inh 50 (no result: sEH activator, sEH inhibitor)
CCOC(=O)c1cnn(-c2ccccc2)c1-n1cccc1	CYP2C19 inh 55
COc1ccc(Cl)cc1NC(=O)CN(c1ccccc1)S(=O)(=O)N(C)C	CYP2C19 inh 81
OCCNc1nc(C2CC2)nc2c1nnn2Cc1ccccc1Cl	CYP2C9 inh 60.4, CYP2C19 inh 81.7 (no result: sEH activator, sEH inhibitor)
COc1ccccc1CNC(=O)COc1ccccc1OC	CYP2C9 activ 3.4, CYP2C19 inh 97
